Measured values published in PubChem BioAssay AID1259343 (VanderVen Lab, College of Veterinary Medicine, Cornell …, 2017).
In all, about 6,200 compounds went through this assay and about 2,900 (47%) were called active. So high a share suggests a set chosen from earlier hits. Some of the results follow. Unmarked numbers belong to inactive results. No stated cut-off is given here; in the data, active means inhibition above about 50%; inactive means the rest.

assay: Mycobacterium tuberculosis growth inhibition, primary screen (AID 1259343); conditions: inhibition: at 10 µM, active compounds read high; outcome: 10 uM

| Structure (SMILES) | inhibition |
| --- | --- |
| O=S1(=O)N(CCN2CC=C(c3c[nH]c4cc(F)ccc34)CC2)c2cccc3c2N1CCC3 | 12.6% |
| O=C(Cn1cnc([N+](=O)[O-])n1)Nc1cc(Oc2cccc(Cl)c2)cc([N+](=O)[O-])c1 | -2.49% |
| COc1ccc(C(=O)NCCCn2cccn2)cc1OC1CCN(C(C)=O)CC1 | 17.6% |
| O=C1CSC(=NN=C2NC(=O)C(CC(=O)Nc3ccc(Br)cc3)S2)N1 (centres undefined) | 18.9% |
| COc1ccc(CNc2ccc([N+](=O)[O-])cc2)cc1 | 4.07% |
| Cc1cccc(C2(O)CCN(C(=O)CCc3ccccc3)CC2)c1C | 75.2% (active) |
| CC(C)c1noc(C(C)Nc2ccc3c(c2)CCO3)n1 (centres undefined) | 1.87% |
| CC(=O)CSc1nc2sc(C)c(C)c2c(=O)n1C1CCCCC1 | 12% |
| COc1ccc(-c2cc(C(F)(F)F)nc(S(C)(=O)=O)n2)cc1 | 101% (active) |
| O=C(CN1CCCC1c1ccsc1)Nc1ccccc1Br (centres undefined) | 41.9% |
| CC(C)Cc1noc(-c2ccc(-c3ccc(O)cc3)nc2)n1 | 23.2% |
| CCOC(=O)COc1ccc2c(=O)c(-c3ccc(Cl)cc3)c(C)oc2c1 | 84% (active) |
| CCc1ccc(C(=O)Nc2ccc(Br)cc2)s1 | 73.9% (active) |
| CCc1nc(C)c(-c2nc(CCc3ccccc3)no2)s1 | 49.3% |
| CCc1ccc(CNc2ccc(CNc3ncn[nH]3)cc2)cc1 | 91.1% (active) |
| O=C(CN1CCN(CCC23CC4CC(CC(C4)C2)C3)CC1)N1CCCCC1 | 9.26% |
| CN(Cc1ccc(Cl)cc1)Cc1cc2c(cc1O)CCC2 | 22.8% |
| CCOc1ccc(OCCCCOc2ccc(F)cc2)cc1 | 8.32% |
| O=C(c1ccc(Oc2ccc(Cl)cc2)c(F)c1)N1CCC(O)CC1 | 5.66% |
| OCC1(Cc2ccccc2F)CCCN(c2noc(-c3ccccc3)n2)C1 (centres undefined) | 17.3% |
| Cc1cc(C)c(Cn2ccnc2CN(C(=O)c2ccc(F)cc2)C2CC2)c(C)c1 | 51.5% (active) |
| CC(=O)O[C@H]1C[C@@]2(C)[C@@H](C[C@@H](O)[C@H]3[C@@]4(C)CC[C@@H](O)[C@@H](C)C4CC[C@@]32C)/C1=C(\CCC=C(C)C)C(=O)O (some centres undefined) | 69.4% (active) |
| O=C(Nc1cccc(-c2cccc(F)c2)c1)C1CCN(CC2CCOC2)CC1 (centres undefined) | 19.5% |
| CCc1cc(=O)[nH]c(-n2nc(C)cc2NC(=O)C2CC(=O)N(c3ccccc3)C2)n1 (centres undefined) | 101% (active) |
| Cc1ccc(-n2cc(O)nn2)cc1 | 94% (active) |
| Oc1c(C(c2ccncc2)N2CCOCC2)cc(Cl)c2cccnc12 (centres undefined) | 101% (active) |

| Structure (SMILES) | inhibition |
| --- | --- |
| O=S(=O)(Nc1ccc(F)cc1)c1cc(Br)ccc1Br | 33.5% |
| Cc1nc(COc2ccccc2C(=O)Nc2ccc(Cl)cc2C)cs1 | -36.5% |
| O=C(Nc1cccc(-c2cccc(Cl)c2)c1)C1CCN(C(=O)C2CCOC2)CC1 (centres undefined) | 71% (active) |
| CC(C)(C)c1cc(C(=O)CCN2CCOCC2)cc(C(C)(C)C)c1O | 102% (active) |
| Nc1nnc(Sc2ncc([N+](=O)[O-])s2)s1 | 102% (active) |
| O=C(CSc1ncnc2c1nnn2Cc1ccc(F)cc1)N1CCCCCC1 | -40.9% |
| Cc1oc(-n2cccc2)c(C#N)c1C(=O)OCc1cc(=O)n2c(C)csc2n1 | -7.14% |
| COc1ccc(OCc2nc(CSCc3ccc(F)cc3)cs2)cc1 | 50.8% (active) |
| O=C(Nc1ccccc1)c1cccn(OCc2ccccc2F)c1=O | 32.1% |
| COc1ccccc1C(=O)Nc1cc(C)nn1-c1nc(C)cc(=O)[nH]1 | 99.4% (active) |
| Cc1[nH]nc(Nc2ccc(Cl)c(Cl)c2)c1[N+](=O)[O-] | 70.3% (active) |
| O=C1NC(=S)C(=Cc2ccc(-c3ccc(F)cc3)o2)S1 | 97.6% (active) |
| c1ccc(OCc2noc(CN3CC[C@@H]4CCCC[C@H]4C3)n2)cc1 | 66.7% (active) |
| CC1(C)C2CCC1(C)C(NS(=O)(=O)Cc1ccccc1)C2 (centres undefined) | 7.59% |
| C1=C(CCNc2ncnc3sc4c(c23)CCC4)CCCC1 | 97% (active) |
| Cc1ccsc1/C=C/c1cc(C(F)(F)F)[nH]c(=O)n1 | 36.8% |
| CCCCCCCOc1ccc(C(C)=NOC)cc1 | 41.4% |
| CN(Cc1nc2ccccc2s1)C(=O)CCc1nnc(CCc2c[nH]c3ccccc23)o1 | 22.7% |
| CCCCOC(=O)c1ccc(Nc2ncnc3c2nnn3C)cc1 | 9.62% |
| c1nc(NC2CC3CC2C2CCCC32)c2sccc2n1 (centres undefined) | 30.1% |
| CCc1ccc(C(C)NC(=O)CCl)cc1 (centres undefined) | 68.1% (active) |
| O=S(=O)(NC1CCc2cc(F)ccc21)c1ccc2c(c1)CCC2 (centres undefined) | 10.6% |
| O=S(=O)(NCCCC1CCCCC1)N1CCCCCC1 | 26.3% |
| FC(F)(F)c1cccc(OCCCCn2cnc3ccccc32)c1 | 76.6% (active) |
| COc1cc(C2=NC(=Cc3ccc(N4CCOCC4)s3)C(=O)O2)cc(OC)c1OC | 79.7% (active) |
| CCCCCCSC1=C(C#N)C(=O)NC(CO)S1 (centres undefined) | 98.9% (active) |

| Structure (SMILES) | inhibition |
| --- | --- |
| S=c1[nH]cnc2sc3c(c12)CCCC3 | 93.9% (active) |
| CN(Cc1nc2ccccc2c(=O)[nH]1)C(=O)c1cccc(Cl)c1Cl | 44.4% |
| O=C(CCc1nnc(Cc2ccc(-c3ccccc3)cc2)o1)NCc1cccnc1 | inactive |
| CCCCc1ccc(N=Cc2nc(/C=C/c3cccc([N+](=O)[O-])c3)oc2O)cc1 | 84.9% (active) |
| Cc1c(-c2cccc(NC(=O)Nc3ccccc3)c2)nc2ncccn12 | 18.8% |
| CC1CCCC(C)N1CCNc1ccc2c(-c3ccc(F)cc3)noc2n1 (centres undefined) | 47.2% |
| CC1CCc2sc(-c3nn(CN4CCN(c5cnccn5)CC4)c(=S)o3)cc2C1 (centres undefined) | 95.3% (active) |
| FC(F)(F)c1ccc2c(c1)n(Cc1ccc(Cl)c(Cl)c1)c1[n+]2CCCCC1 | 10.6% |
| Cc1ccc(C#N)cc1NC(=O)c1ccc(C(F)(F)F)cc1 | -17.1% |
| CCCCN(C)C1=CC2=CC(=C(C#N)C#N)CCC2CC1 (centres undefined) | 45.5% |
| COCC(=O)N1CCC(C(=O)Nc2ccc(Oc3ccccc3F)cc2)CC1 | inactive |
| CCOc1ccc(OCCCOc2cccc(C)c2C)cc1 | 73.5% (active) |
| CN1CCN(C(=O)c2cc(COc3cncc(Cl)c3)on2)CC1c1ccccc1 (centres undefined) | 88% (active) |
| CCc1cc(=O)[nH]c(-n2nc(C)cc2NC(=O)c2cccs2)n1 | -29.6% |
| CC(C)OCCCNc1ncnc2c1c(-c1ccccc1)cn2-c1ccccc1 | 101% (active) |
| O=C(COc1ccc(F)cc1)N1CCOC(COc2cccc(C(F)(F)F)c2)C1 (centres undefined) | 15.7% |
| Cc1ccc(-c2nc(COC(=O)c3cc(Cl)c[nH]3)cs2)cc1 | 34.1% |
| c1nc(NN=C2C3CC4CC(C3)CC2C4)c2c3c(sc2n1)CCC3 | 100% (active) |
| CC(=NNC(=S)NC1CCCCC1)c1cccs1 | -36.2% |
| CCCc1ccc(C(O)c2ncc(-c3cccc(F)c3)[nH]2)cc1 (centres undefined) | 35.4% |
| CC1=NOC(C(=O)Nc2ccccc2OCCCc2ccccc2)C1 (centres undefined) | 55.6% (active) |
| O=C(Cc1cccc(Cl)c1)N1CCOC(COc2cccc(C(F)(F)F)c2)C1 (centres undefined) | 17.4% |
| CCOc1ccc(CCN=C=S)cc1OCC | 97.5% (active) |
| c1ccc2c(c1)OCC(CSc1nnnn1C1CCCC1)O2 (centres undefined) | 96.2% (active) |
| C#Cc1ccc(CN2CCC(C(=O)Nc3ccc(Oc4ccccc4)nc3)CC2)cc1 | -2.94% |
| CSc1nc2c(c(-c3ccc(O)cc3)c1C#N)CCC2 | 48.4% |

| Structure (SMILES) | inhibition |
| --- | --- |
| COc1cccc(Oc2ncc(C(N)=O)cc2Cl)c1 | 68.9% (active) |
| Cc1ccc(-c2c(N)n[nH]c2C(F)(F)F)cc1 | 32% |
| COc1cccc(C(=O)CSc2nnc(NC(=O)c3cccc(Cl)c3)s2)c1 | 55.3% (active) |
| CN=c1scc(-c2ccccc2Br)n1N=Cc1cccc(O)c1 | 28.8% |
| Cc1ccc(NC(=O)NC(=O)CN(Cc2ccco2)C2CC2)cc1C | -3.72% |
| CC(Oc1ccccc1)C(=O)Nn1cnc2c(cnn2-c2ccc(F)cc2)c1=O (centres undefined) | 70.4% (active) |
| CC(C)[C@H](CNC(=O)[C@@H](NC(=O)c1cccc(-c2ccccc2)n1)[C@@H](C)O)B(O)O | 23.9% |
| O=C(CSCc1ccncc1)Nc1ccc(-c2cncnc2)cc1 | 89.9% (active) |
| Cc1cc(=O)[nH]c(-n2nc(C3CC3)cc2NC(=O)c2cccs2)n1 | 100% (active) |
| S=C(SC1OCCOC1SC(=S)N1CCOCC1)N1CCOCC1 (centres undefined) | 99.8% (active) |
| Cc1ccccc1C(=O)Nc1cc(-c2ccco2)nn1-c1nc(C)c(C)c(=O)[nH]1 | -10.1% |
| O=C(c1cnn(-c2ccc(F)cc2)c1)c1ccccc1O | 42.7% |
| O=C(Cc1ccc(Br)cc1)NC1CCCC1 | 82.1% (active) |
| CC1(Cc2ccccc2F)C(=O)Nc2ccc(-c3cccnc3)cc21 (centres undefined) | 55.3% (active) |
| O=[N+]([O-])c1ccc2[nH]c(O)c(N=Nc3cccc(C(F)(F)F)c3)c2c1 | -6.56% |
| O=C(Cc1csc(COc2ccc(Cl)cc2)n1)NC12CC3CC(CC(C3)C1)C2 | 49.5% |
| COc1ccc(/C=N\NC(=O)c2ccncc2)c(C(=O)O)c1OC | 42.2% |
| CC(NS(=O)(=O)Cc1cccc(C(F)(F)F)c1)c1cccc(Br)c1 (centres undefined) | 25.3% |
| N#Cc1ccc(NC2CCN(c3ncccn3)CC2)cc1C(F)(F)F | 26.1% |
| NC(=O)C1CCN(C(=O)CCC2CCCC2)CC1 | -28.4% |
| CSCCC(=O)N1CCC(C(=O)Nc2cccc(-c3cccc(Cl)c3)c2)CC1 | 88% (active) |
| COc1ccc(-c2nc(Nc3ccc(F)cc3)c3ccccc3n2)cc1 | 26.9% |
| Cc1ccc(-c2n[nH]c(=S)c3ccccc23)cc1 | 32.5% |
| O=S(=O)(NC1CCCCCC1)c1ccc(Cl)cc1 | 76.5% (active) |
| CC(C)c1nnc(NS(=O)(=O)c2ccc(Cl)s2)s1 | -36.5% |
| CC1=NN(c2ccc(Cl)cc2)C(=O)C12Cc1ccccc1N1CCCCC12 (centres undefined) | 19.5% |
